# Measurements taken from PubChem BioAssay (NCI).
# Where “and” joins values, the source holds several entries; their conditions need not be identical. Equal entries are not always repeated. About 83,000 compounds went through this panel and 20% of them were active in at least one assay; those are over-represented in the sample as a whole.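 Single-concentration screen, 48 h exposure, 96-well plates. Endpoint: percent growth. Below 10 = active.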 Calls of active or inactive are those of the source.
# Tested on: T-47D breast
# Test: NCI-60 one-dose screen, 48 h (100 = growth as untreated, 0 = no growth, -100 = all killed)
# Details: 10 µM unless noted
# Description: Growth inhibition of the T-47D human tumor cell line is measured as a screen for anti-cancer activity. Cells are grown in 96 well plates and exposed to the test compound for 48 hours. Compounds are tested at a single concentration, which is 10^-5 M for most compounds. The reported endpoint is percent growth (GI% or GIPRCNT), where numbers from 0 - 100% represent growth inhibition, and numbers from -100% - 0 represent cell death. For example, a value of 40 represents 60% growth inhibition. A value of 0 means no net growth occurred over the course of the experiment. A value of -40 indicates 40% of cells at the beginning of the experiment died by the end of the experiment. A value of -100 means all cells are dead at the end of the experiment.
# NCI-60 Human Tumor Cell Lines Screen was performed using the standard one-dose NCI protocol, which is described in more detail at https://dtp.cancer.gov/discovery_development/nci-60/default.htm.
# Compounds with GIPRCNT values below 10 were considered active. Activity score was based on GIPRCNT using the following formula: […]
# Score is 0 for GIPRCNT values of 100 or above, 50 for GIPRCNT values of 0, and 100 for GIPRCNT values of -100.
row,Compound,growth
1,CCN(CC)CCOc1ccc(/C(=C(\Cl)c2ccccc2)c2ccccc2)cc1,23.4% (inactive) and 48.9% (inactive)
2,Nc1nc(Nc2ccc(F)cc2)nn1C(=O)c1cc(Cl)ccc1Cl,84.9% (inactive)
3,CONC1=Nc2cc(NC(N)=NCc3ccccc3)c(N(C)C3CCCCC3)cc2OC1,63.7% (inactive)
4,O=C1/C(=C/c2ccc(F)c(F)c2)CN(C(=O)C(Cl)Cl)C/C1=C\c1ccc(F)c(F)c1,-46.2% (active)
5,COC1=CC(=O)C(OC)=C(O)C1=O,89% (inactive)
6,C#CCOCC1CN(C)C(=O)O1 (stereo not given),126% (inactive)
7,COc1ccc(/C(C)=C(\c2ccc(OCCN3CCCCCC3)cc2)c2ccc(OC(=O)C3CCCCC3)cc2)cc1,-57% (active)
8,Cc1ccc(C(=O)c2ccc(CC(=O)N=Nc3c(O)[nH]c4ccc(OC(F)(F)F)cc34)n2C)cc1,74.5% (inactive)
9,O=C(NNc1ccccc1)c1ncc[nH]1,43.6% (inactive)
10,COc1ccc2c(O)c(/C=C3\N=Nc4nc(C)ccc43)oc2c1CC1CCNCC1,89.5% (inactive)
11,CCN(CC)CCCN1C(=O)c2c(c(C)c3c(oc4cc(OC)ccc43)c2C)C1=O,112% (inactive)
12,CC(=O)OC[C@]12CCC(C)(C)C=C1[C@H]1CC[C@@H]3[C@@]4(C)CCCNC(C)(C)[C@@H]4CC[C@@]3(C)[C@]1(C)CC2,51.8% (inactive)
13,O=C(O)C1C2CCC1C(O)C2 (stereo not given),92.3% (inactive) and 97.4% (inactive)
14,CC1(Cc2ccccc2)CC2=C(C(=O)O1)C(c1ccccc1)NC(=O)N2 (stereo not given),97% (inactive)
15,CN1CCN(c2ccc(/C=C/C(=O)c3ccc(O)cc3)cc2)CC1,83.6% (inactive)
16,O=C(CCCOc1ccc(Br)cc1)Nc1ncc(Cc2ccc(F)cc2)s1,58% (inactive)
17,C/C(=C(\c1ccc(OCCN2CCOCC2)cc1)c1ccc(OC(=O)C2CCCCC2)cc1)c1ccc(Cl)cc1,66.5% (inactive)
18,CSc1nnc(-c2cc3c([nH]c4ccccc43)c(-c3cccc(O)c3)n2)n1-c1ccc(C)cc1,24.5% (inactive)
19,Cc1ccc(NC(=O)c2ccc(CN3CCN(C)CC3)cc2)cc1Nc1nccc(-c2cccnc2)n1,81.4% (inactive) and 57.8% (inactive)
20,COC(=O)/C=C1/SC(=Nc2ccc([N+](=O)[O-])cc2)N(CCc2c[nH]c3ccccc23)C1=O,46.5% (inactive)

row,Compound,growth
1,Fc1ccc(NC(c2ccc(F)cc2)C2CCN(CCCCc3ccccc3)CC2)cc1 (stereo not given),22.4% (inactive)
2,ON=C1CCCCCCCC1,97.7% (inactive) and 99.2% (inactive)
3,Nc1ccc(S(=O)(=O)c2ccc(N)cc2)cc1,104% (inactive) and 100% (inactive)
4,COc1cccc(C2C(C#N)=C(N)Oc3cc(OCCCCCC[P+](c4ccccc4)(c4ccccc4)c4ccccc4)ccc32)c1 (stereo not given),-32.9% (active)
5,CC(Sc1ccccc1)C(=O)O (stereo not given),105% (inactive)
6,N=C1/C(=C2\NC3C=CC=CC3S2)C(c2ccc(Cl)cc2)C2C(=O)N(c3ccccc3)C(=S)N12 (stereo not given),102% (inactive)
7,O=C(Nc1ccc2ccccc2c1)c1cc2ccccc2cc1O,83.3% (inactive)
8,COc1ccc(C(=O)N/N=C/c2ccc(O)cc2O)cc1Nc1ccnc(C(F)(F)F)c1,21.6% (inactive)
9,Nc1n[nH]c2cccc(C#Cc3cccc(NC(=O)c4ccc(N5CCOCC5)c(C(F)(F)F)c4)c3)c12,-0.951% (active)
10,NC(=O)c1c(NC(=O)/C=C/c2cccs2)sc2c1CCC(=O)C2,16.2% (inactive)
11,O=C(N=Nc1c(O)[nH]c2ccccc12)Nc1ccccc1Cl,42% (inactive)
12,O=C(Cn1cc(CN2CCN(c3ccnc4cc(Cl)ccc34)CC2)nn1)Nc1cccc([N+](=O)[O-])c1,75% (inactive)
13,COc1cc(-c2[nH]ncc2Nc2ccc(Cl)cc2)cc(OC)c1OC,46.4% (inactive)
14,CCOC(=O)N(O)c1ccc(/C=C/c2ccccc2)cc1,11.2% (inactive) and 5.56% (active)
15,Nc1nc(Nc2cccnc2)sc1C(=O)c1ccccc1F,33% (inactive)
16,CCCCn1c(C(=O)c2c[nH]c3ccccc23)n[nH]c1=S,77.5% (inactive)
17,CN(C)C(=O)c1cc2cnc(Nc3ccc(-c4csc5c(=S)cc(N6CCOCC6)oc45)cc3)nc2n1C1CCCC1,-3.44% (active)
18,C=C1CC[C@@H]2[C@](C)(COC(C)=O)[C@H](OC(C)=O)CC[C@@]2(C)[C@@H]1CC(Nc1ccc(S(=O)(=O)Nc2nccs2)cc1)C1=CCOC1=O (stereo not given in full),34.6% (inactive)
19,C=C(CN1CC=CCC1)[C@@H]1CC[C@]2(COC(C)=O)CC[C@]3(C)[C@H](CC[C@@H]4[C@@]5(C)CC[C@H](O)C(C)(C)[C@@H]5CC[C@]43C)[C@@H]12,78.7% (inactive)
20,CC(=O)Nc1c(I)c(NC(C)=O)c(I)c(C(=O)O)c1I,96.6% (inactive) and 102% (inactive)
